# Results as given in PubChem BioAssay (NCI).
# Several values for one entry are separate records, joined by “and”; a condition that tells them apart may be missing. Identical values can stand only once. Compounds without any hit were thinned out: in the full panel of roughly 79,000, 15% have a hit. Unmarked numbers belong to inactive results. Activity calls are given as the source filed them. Cut-off read from the data, not from the text of the source: active = growth inhibition above about 70%; inactive = the rest.
# Assay: NCI Yeast Anticancer Drug Screen. Data for the rad50 strain (AID 155);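 note: 0% = growth of vehicle-only cultures of the same strain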
# Conditions: S. cerevisiae rad50 strain growth inhibition; at 50.0 µM; stronger effect = higher value
# Procedure, shortened: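 Readout: growth inhibition relative to vehicle-treated cultures. Compound exposure was carried out in a genetically defined yeast strain deficient in DNA damage repair.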
row,Structure (SMILES),growth inhibition
1,CC(=O)OCC(OC(C)=O)C(OC(C)=O)C(OC(C)=O)C(C=NN(C(C)=O)S(=O)(=O)c1ccc(/C=C2\NC(=O)N(C)C2=O)cc1)OC(C)=O (stereo not drawn),10.8% and 20.4%
2,O=C(O)C1C2OC(C(Br)C2Br)C1C(=O)O (stereo not drawn),-12.3% and -7.9%
3,COc1cc2c(c(OC)c1OC)-c1ccc(OC)c(=O)cc1C([N+](C)(C)C)CC2 (stereo not drawn),21.2% and -13.3%
4,Cc1ccc2ccccc2[n+]1C,31.9% and -24.6%
5,COc1ccc(C(O)C(NCCO)c2ccc(OC)cc2)cc1 (stereo not drawn),8.85% and -3.55%
6,C/C=C(\C)c1cc(=O)c2c(C)cc3c(c2o1)C(=O)c1c(O)c(C2CC(C)(N(C)C)C(O)C(C)O2)cc(C2CC(N(C)C)C(O)C(C)O2)c1C3=O (stereo not drawn),1.95% and 21.3%
7,CCOC(=O)c1ccc(N=[N+]([O-])c2ccc(C(=O)OCC)cc2)cc1,-10.8% and -4.1%
8,C[N+](C)(C)CCOC(=O)c1ccccc1CBr,-10.6% and 52.1%
9,CC(=O)OCC1OC(n2cnc3c(N)ncnc32)C(OC(C)=O)C1OC(C)=O (stereo not drawn),3.05% and 8.1%
10,CC(=O)/C=C/C1=C(C)CCCC1(C)C,-21.8% and 11.2%
11,COc1ccc2c(=O)c(C)c(-c3ccccc3)oc2c1CN(C)C,5.85% and -33.4%
12,Oc1ccccc1-c1nc2ccccc2o1,4.85% and 8.3%
13,Cc1cn(C2CC(CCCO)C(CO)O2)c(=O)[nH]c1=O (stereo not drawn),-6.5% and -9.9%
14,N#CC1OC1c1cccc[n+]1[O-] (stereo not drawn),9.05% and 4.6%
15,O=C(CCCCCCCCC(=O)NCC1(c2ccccc2)CCN(Cc2ccccc2)CC1)NCC1(c2ccccc2)CCN(Cc2ccccc2)CC1,-7.45% and 8.25%
16,CCCCc1ccc(OC2OC(COC(C)=O)C(OC(C)=O)C(OC(C)=O)C2OC(C)=O)cc1 (stereo not drawn),-29.1% and -28.1%
17,S=c1nc[nH]c2ccccc12,-2.5% and -12.8%

row,Structure (SMILES),growth inhibition
1,OC1COCOC1C1OCOCC1O (stereo not drawn),11.2% and -5.6%
2,OCC(O)C(O)C(O)C(O)[C@@H](O)c1nc2ccccc2[nH]1 (stereo partly drawn),-5.1% and -12.2%
3,CC(CC(=O)O)C(C(=O)O)C(=O)O (stereo not drawn),0.4% and 7.6%
4,C/C(=N\NS(C)(=O)=O)C(C)(C)C,-5.05% and 16.1%
5,COc1cc2c(cc1OC)C(=O)C1COC(=O)C1C2 (stereo not drawn),-17% and 0.6%
6,Nc1cc(S(=O)(=O)O)ccc1Cl,2.8% and 1%
7,COc1ccc(COC(=O)NCC(=O)NC(C)C(=O)NC(Cc2ccccc2)C(=O)OCc2ccccc2)cc1 (stereo not drawn),-6.5% and 3.15%
8,NCC1CCC(CN)CC1 (stereo not drawn),-23.9% and -37.9%
9,CCCCCC(Br)C(Br)CC(Br)C(Br)CCCCCCCC(=O)c1ccc2ccccc2c1O (stereo not drawn),2.8% and 22.1%
10,O=c1[nH]c(SCc2ccccc2[N+](=O)[O-])nc2nc[nH]c12,-3.6% and -22.9%
11,OC1CCN2Cc3ccccc3N=C12 (stereo not drawn),3.1% and 22.2%
12,C=CC/C(=N\OS(=O)(=O)O)SC1OC(CO)C(O)C(O)C1O (stereo not drawn),2.2% and 4.75%
13,CCc1ccc(N)cc1,-16.4% and -3.75%
14,CC(O)(c1cccc(Cl)c1)C(c1ccccc1)c1ccccn1 (stereo not drawn),82.6% (active) and 97.7% (active)
15,C1=C(c2cccc3ccccc23)CCCC1,-2.85% and 18.2%
16,Cn1c(=O)c(Br)cn(C2OC(CO)C3OC32)c1=O (stereo not drawn),-6.35% and -9.05%
